What all share (assay type): functional
Test [1] has as its system Plasmodium falciparum. Nature of the test: GSK_TCMDC: Inhibition of Plasmodium falciparum 3D7 in whole red blood cells, using parasite LDH activity as an index of growth. Test compounds present at 2uM.
The subject of test [2] is Plasmodium falciparum. As to the kind of experiment: GSK_TCMDC: Inhibition of Plasmodium falciparum Dd2 in whole red blood cells, using parasite LDH activity as an index of growth. Test compounds present at 2uM.
For the next test, the system named is HepG2. Nature of the test: GSK_TCMDC: Percent inhibition of human HepG2 cell line. Test compounds present at 10uM.

Structures are written as SMILES.

As to `CCCC1(NC[C@@H](O)[C@H](Cc2ccccc2)NC(=O)c2cc(NCC)cc(N3CCCCS3(=O)=O)c2)CCC1.Cl`, the Inhibition – broadly, the relative decrease from the control value, in per cent – in the test on Plasmodium falciparum [1] was determined as 100%; in the test with Plasmodium falciparum [2], 86%; in the test on HepG2 it was 0%.

On to `Cl.O=C(NCCCCN1CCC(c2ccc3c(c2OC(=O)c2ccc(NC(=O)c4ccc(Cl)cc4)cc2)CCCC3)CC1)c1ccc(NC(=O)c2ccc(Cl)cc2)cc1`, for which the Inhibition with Plasmodium falciparum [1] amounted to 100%; with Plasmodium falciparum [2], 99%; with HepG2 it was 62%.

As for `Cc1cccc2nc(-c3cccc(-c4cccc(C(=O)NCCN5CCCC5)c4)c3)[nH]c12`, the Inhibition amounted to 100% in the test with Plasmodium falciparum [1], 75% in the test with Plasmodium falciparum [2] and 21% in the test on HepG2.

`COc1ccc(OCCCN2CCCCC2)cc1S(=O)(=O)c1ccc(OCc2ccc(C(F)(F)F)cc2)cc1.Cl`: the figures for the Inhibition with Plasmodium falciparum [1], with Plasmodium falciparum [2] and in the test with HepG2 were 94%, 8% and 52%, respectively.

In the case of `COCCN1CCN(Cc2ccc(-c3ccc(-c4nc5cccc(C)c5[nH]4)s3)cc2)CC1.O=C(O)C(F)(F)F`, the Inhibition with Plasmodium falciparum [1] turned out to be 95%; with Plasmodium falciparum [2], 52%; with HepG2 it was 32%.

For the molecule `O=C(NCc1ccc(Cl)c(Cl)c1)c1cc(CNC2CCNCC2)ccc1O`, the results for the Inhibition in the test on Plasmodium falciparum [1], with Plasmodium falciparum [2] and in the test on HepG2 were 82%, 2% and 2%, respectively.

Take `CCCCCN1CCC(NC(=O)c2ccc(C(=O)Nc3ccc(C(C)C)cc3)cc2)CC1.O=C(O)C(F)(F)F`: the Inhibition in the test on Plasmodium falciparum [1] is on record as 98%; in the test with Plasmodium falciparum [2], 9%; in the test with HepG2, 41%.

For the molecule `COc1ccc2nccc(N/N=C/c3ccccc3[N+](=O)[O-])c2c1`, the Inhibition with Plasmodium falciparum [1] is recorded as 100%; with Plasmodium falciparum [2], 100%; in the test on HepG2 it was 67%.

As to `CCCc1cc(NCc2ccncc2)nc(Nc2ccc(F)cc2)n1`, the figures for the Inhibition with Plasmodium falciparum [1], in the test with Plasmodium falciparum [2] and with HepG2 were 90%, 6% and 9%, respectively.

Regarding `COc1ccc(CN2CCN(C(=O)c3cccs3)CC2)c(O)c1`, the Inhibition was 97% in the test with Plasmodium falciparum [1], 2% in the test with Plasmodium falciparum [2] and 7% in the test on HepG2.

In the case of `Cc1cnc(NCC2CCCCC2)nc1NCC(=O)Nc1ccccc1.O=C(O)C(F)(F)F`, the Inhibition with Plasmodium falciparum [1] was determined as 90%; in the test with Plasmodium falciparum [2], 51%; with HepG2, 21%.

`CCCc1cc(N2CCC(N(CC)CC)C2)nc(Nc2ccc(OC)cc2)n1` (configuration not stated): the Inhibition in the test with Plasmodium falciparum [1] was found to be 90%; in the test with Plasmodium falciparum [2] it was 4%; with HepG2 it was 9%.

Turning to `Cc1ccnc(NC(c2cccc(OCc3ccccc3)c2)c2ccc3cccnc3c2O)c1` (configuration not stated), the values for the Inhibition in the test with Plasmodium falciparum [1], in the test with Plasmodium falciparum [2] and in the test on HepG2 were 95%, 88% and 26%, respectively.

Consider `CC(C)c1ccc2c(c1)c(SC(C)(C)C)c(CC(C)(C)C#N)n2Cc1ccc(Cl)cc1`, for which the figures for the Inhibition in the test on Plasmodium falciparum [1], in the test on Plasmodium falciparum [2] and in the test on HepG2 were 96%, 95% and 0%, respectively.

With `CC1(C)NC(N)=NC(=N)N1OCc1cc(Cl)cc2c1OCOC2.Cl`, the Inhibition is recorded as 95% in the test with Plasmodium falciparum [1], 64% in the test with Plasmodium falciparum [2] and 65% with HepG2.

Take `CC(=O)Nc1cccc(CNCc2ccc(-c3cnc(N4CCCC(c5ccccc5)C4)nc3)cc2)c1.O=CO` (configuration not stated): the Inhibition with Plasmodium falciparum [1] stood at 84%; with Plasmodium falciparum [2], 22%; with HepG2 it was 16%.

Take `O=C(Cn1c(SCc2cccc(F)c2F)cc(=O)c2ccccc21)N(CCCn1ccnc1)Cc1ccc(-c2ccc(C(F)(F)F)cc2)cc1`: the results for the Inhibition in the test on Plasmodium falciparum [1], in the test with Plasmodium falciparum [2] and in the test on HepG2 were 99%, 99% and 21%, respectively.

As to `COc1cccc(CNC[C@@H](O)[C@H](Cc2ccccc2)NC(=O)c2cc(C3CCCC3)cc(N3CCCCS3(=O)=O)c2)c1.Cl`, the Inhibition in the test with Plasmodium falciparum [1] was found to be 96%; in the test with Plasmodium falciparum [2], 83%; with HepG2, 7%.

Turning to `CN(C)CCNc1cc(-c2ccc3ccccc3c2)nc2ccccc12`, the Inhibition with Plasmodium falciparum [1] was 100%; in the test with Plasmodium falciparum [2] it was 58%; in the test with HepG2, 24%.

For the molecule `Cc1[nH]c(C)c(-c2ccc(-c3ccc(OC(F)(F)F)cc3)nc2)c(=O)c1Cl`, the Inhibition in the test on Plasmodium falciparum [1] came out at 95%; in the test with Plasmodium falciparum [2] it was 95%; in the test on HepG2, 11%.

As for `Cc1cc(N[C@@H](CC(C)C)C(=O)NCc2cccs2)nc(NCCc2ccc(F)cc2)n1.O=C(O)C(F)(F)F`, the Inhibition is reported as 100% in the test with Plasmodium falciparum [1], 59% in the test with Plasmodium falciparum [2] and 20% with HepG2.

With `Cc1cccc(CCCNC(=O)CN(c2cccc(C(F)(F)F)c2)S(=O)(=O)c2ccc(C(F)(F)F)cc2)c1`, the Inhibition is recorded as 96% with Plasmodium falciparum [1], 94% with Plasmodium falciparum [2] and 9% in the test on HepG2.

`O=S(=O)(Nc1cccc(CCN2CCCCC2CCN2CCCC2)c1)c1cccc2ccccc12` (configuration not stated): the Inhibition is reported as 97% in the test with Plasmodium falciparum [1], 6% in the test with Plasmodium falciparum [2] and 23% with HepG2.

As for `Cl.N=C(N)NN=Cc1cc2ccccc2c2ccccc12`, the Inhibition in the test with Plasmodium falciparum [1] is on record as 100%; in the test with Plasmodium falciparum [2], 63%; in the test on HepG2 it was 25%.

For `CN1CCN(c2cccc(NC(=O)c3ccc(-c4ccc(C#N)cc4)cc3)c2)CC1`, the figures for the Inhibition in the test on Plasmodium falciparum [1], in the test on Plasmodium falciparum [2] and with HepG2 were 84%, 7% and 31%, respectively.

Take `Cc1nc(C)c(C2CCC(c3ccc(Cl)cc3)CC2)c(O)c1Cl` (configuration not stated): the figures for the Inhibition in the test with Plasmodium falciparum [1], in the test on Plasmodium falciparum [2] and in the test with HepG2 were 98%, 97% and 37%, respectively.

Take `CCSc1nc2sc3c(c2c(=O)n1-c1ccccc1)CCN(C)C3`: the Inhibition in the test on Plasmodium falciparum [1] was determined as 83%; in the test on Plasmodium falciparum [2] it was 71%; with HepG2, 16%.

`Cc1nc(C)c(-c2ccc(C(=O)c3ccccc3)cc2)c(O)c1Br`: the Inhibition with Plasmodium falciparum [1] came to 95%; in the test on Plasmodium falciparum [2], 96%; in the test with HepG2 it was 0%.

Take `O=C(NCC1CCC1)c1cnc(Nc2cccc(Cl)c2)nc1N1CCC1`: the Inhibition in the test on Plasmodium falciparum [1] was determined as 98%; with Plasmodium falciparum [2], 75%; in the test with HepG2, 21%.

In the case of `Cc1cccc(CN2CCCN(Cc3cccc(C(=O)Nc4ccc(C(C)(C)C)cc4)c3)CC2)c1.O=C(O)C(F)(F)F`, the Inhibition with Plasmodium falciparum [1] was 89%; in the test on Plasmodium falciparum [2], 40%; with HepG2, 98%.

For the molecule `Cc1c(C)n(Cc2ccccc2)c2ncnc(OC3CCN(CC(=O)NCC4CC4)CC3)c12`, the Inhibition in the test on Plasmodium falciparum [1] is 92%; with Plasmodium falciparum [2] it was 79%; in the test with HepG2 it was 17%.

Take `Cc1nc2nc(N)nc(N)c2c(C)c1Cc1ccccc1Cl.Cl`: the Inhibition came out at 93% with Plasmodium falciparum [1], 0% in the test on Plasmodium falciparum [2] and 63% in the test on HepG2.

Regarding `N=C(N)NN=CC(=O)Nc1ccc(Cl)c(Cl)c1`, the values for the Inhibition in the test on Plasmodium falciparum [1], in the test with Plasmodium falciparum [2] and in the test with HepG2 were 97%, 0% and 0%, respectively.

In the case of `CCCCCCNC(=O)C1Cc2c([nH]c3cc(Cl)ccc23)C2(CCN(CCC)CC2)N1` (configuration not stated), the Inhibition in the test on Plasmodium falciparum [1] came to 92%; with Plasmodium falciparum [2] it was 18%; with HepG2, 8%.

These data come from ChEMBL document CHEMBL1157539, “Thousands of chemical starting points for antimalarial lead identification” (Nature, 2010).
